Laboratory results reported in PubChem BioAssay AID2685 (National Center for Advancing Translational Sciences (NCATS), 2010).
The campaign covered roughly 320,000 compounds. About 2,100 (0.66%) were called active. Another 53% or so got no clear call; they are omitted. Calls follow the shape of the dose curve; as a rule, active = well fitted inhibition curve with a large enough effect in the signal ratio, with a control signal flat (not every such curve was filed as active); inconclusive = small, poorly fitted or top-dose-only effect, or effect the other way, or a change in a side signal; inactive = flat fitted curve, though single readings scatter; the % refers to the signal ratio. The sample as a whole holds a higher share of actives than the screen did.

Assay: qHTS Assay for Lipid Storage Modulators in Drosophila S3 Cells;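 as to cell number change: cells counted by Cell Tracker Red CMTPX staining in the red channel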; as to lipid storage change, negative = inhibition: % is scaled to controls: 0 for no effect and ±100 for the full control effect
Conditions: BODIPY lipid droplet fluorescence, 18-24 h, cells fed with added oleic acid; cell number change: measured here: cell count max response; series mostly up to 46.1 µM; lipid storage change, negative = inhibition: at the top concentration
In short: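 Laser-scanning cytometry quantifies lipid droplet accumulation (500–530 nm total intensity; droplet/cell object ratio) in oleic acid-fed (400 uM added) Drosophila S3 cells treated with a concentration series. 20 uM Triacsin C defined 100% inhibition.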
Potency is read from the fitted curve at half-maximal effect.

SMILES | lipid storage change, negative = inhibition | cell number change | Potency | outcome
O=C(NCC(=O)N(CCN1CCOCC1)C(C(=O)NC1CCCC1)c1ccccc1)c1cccs1 (stereo not given) | 8.9% (inactive) | -0.374% |  | 
O=C1c2ccccc2C(=O)C1c1ccccc1 | 2.57% (inactive) | 3.81% |  | 
CC(=O)c1sc2nsc(SCCN3CCCC3)c2c1N | -4.12% (inactive) | 7.13% |  | 
O=C(CC(=O)N/N=C/c1ccc(Cl)cc1Cl)NCc1ccccc1 | 28.5% (inactive) | -3.68% |  | 
COc1ccccc1CN1CC(C(=O)NC2CCOCC2)CCC1=O (stereo not given) | -8.12% (inactive) | 0.697% |  | 
COc1ccc(NC(=O)N2CCCC(C(=O)NC(C)C)C2)cc1 (stereo not given) | 11.9% (inactive) | 10.2% |  | 
COc1ccc(NC(=O)C2=CC(c3ccc(C)cc3)=NS(=O)(=O)N2C)cc1OC |  | -8.07% |  | inactive
COc1ccc(CN(CC(=O)NCc2ccccc2)C(=O)c2csnn2)cc1 |  | 1.68% |  | inactive
COc1ccc(CNC(=O)C2CCCN(c3ncnc4c3nc3n4CCCCC3)C2)cc1 (stereo not given) | 2.83% (inactive) | 3.46% |  | 
O=C(NCC1CCN(C(=O)c2ccc([N+](=O)[O-])cc2)CC1)C(=O)Nc1ccccc1 | -6.82% (inactive) | -0.701% |  | 
O=C(CCSc1ccccc1)Nc1ccccc1C(=O)N1CCCC1 | 8.31% (inactive) | -3.09% |  | 
COc1ccc(NC(=O)CCN2CCCCCC2)cc1 | -1.99% (inactive) | -0.671% |  | 
CC(C)(C)OC(=O)[C@H](NC(=O)OCc1ccccc1)c1ccccc1 |  | -4.27% |  | inactive
CC(=O)c1cccc(NC(=O)N2CCN(S(C)(=O)=O)CC2)c1 |  |  | 11.6 µM (active) | 
O=[N+]([O-])c1cccc(-c2ccc(C(=S)N3CCOCC3)o2)c1 | -17.7% (inactive) | 15.8% |  | 
CCOC(=O)C(NCCc1ccccc1F)(NC(C)=O)C(F)(F)F (stereo not given) | 6.2% (inactive) | 0.435% |  | 
CSc1ncc2c(n1)-c1cc(C)ccc1SC2 | -11.1% (inactive) | -11.4% |  | 
COc1cccc(C(=O)NCCS(=O)(=O)N2CC(C)CC(C)C2)c1 (stereo not given) | 27% (inactive) | 28.7% |  | 
CCOC(=O)C1=C(Nc2ccccc2)CC(C)(O)C(C(=O)OCC)C1c1ccc(Cl)cc1 (stereo not given) |  | 12.7% | 1.16 µM (active) | 
COc1cc(NC(=O)CC2NCCNC2=O)cc(OC)c1 (stereo not given) | -4.51% (inactive) | 2.74% |  | 
CCOC(=O)N1CCC(NC(=O)c2ccc(CO)c(C(=O)NC3CCN(C(=O)OCC)CC3)c2)CC1 |  |  |  | inactive
Cc1ccc(NC(NC(=O)c2cccs2)C(Cl)(Cl)Cl)cc1C (stereo not given) | -13% (inactive) | 4.44% |  | 
COC(=O)C1=C(C)N(Cc2ccccc2)C(=NCc2cccc(Cl)c2)N[C@H]1c1cccc(F)c1 |  | -27.7% | 20.6 µM (active) | 

SMILES | lipid storage change, negative = inhibition | cell number change | Potency | outcome
CC(C)Nc1ccc(C(CC(N)=O)NC(=O)Cc2cccc3ccccc23)cc1[N+](=O)[O-] (stereo not given) | -6.77% (inactive) | 1.26% |  | 
COC(=O)CNC(=O)C(NC(=O)c1ccc(Cl)cc1)C(C)C (stereo not given) |  | 12.5% | 25.9 µM (active) | 
COCCCNC(=S)Nc1ccc2nc(N3CCOCC3)cc(C)c2c1 | 1.62% (inactive) | 0.741% |  | 
CC(=O)NCCC(=O)Nc1nc(-c2c[nH]c3ccccc23)cs1 |  | -1.21% | 14.6 µM (active) | 
O=c1c2[nH]c3ccc(F)cc3c2ncn1Cc1ccncc1 | 4.58% (inactive) | 1.6% |  | 
O=C1C(=O)c2ccccc2C([O-])=C1[n+]1ccccc1 | -4.48% (inactive) | 19.4% |  | 
CCN=C1S/C(=C\c2cc(Br)c(O)c(OC)c2)C(=O)N1CC |  | -10.5% |  | inactive
O=C1C2CCCN2C(c2cccs2)N1c1ccc(Cl)cc1 (stereo not given) | 11.3% (inactive) | 6.57% |  | 
COc1ccc2c(c1)C(C)=CC(C)(C)N2C(=O)C(C)N1C(=O)c2ccccc2C1=O (stereo not given) | 5.97% (inactive) | 1.95% |  | 
COc1cc(C2NC(=O)NC(C)=C2C(C)=O)cc(OC)c1OC (stereo not given) | 11.4% (inactive) | 0.318% |  | 
COCc1nnc(NC(=O)CSc2ccccc2)s1 |  | -1.84% |  | inactive
Cc1cc(C(=O)NC2CCCc3c2cnn3-c2cccc(C)c2C)n(C)n1 (stereo not given) |  | 5.94% | 0.92 µM (active) | 
O=C(CSc1nc2ccccc2o1)Nc1nncs1 |  | 24.7% | 16.4 µM (active) | 
COc1ccc(NC(=O)Nc2nnc(Cc3ccc(F)cc3)s2)cc1 | 2.57% (inactive) | -7.21% |  | 
COc1c(Br)cc2c(C)c(C(=O)O)oc2c1Br | -6.54% (inactive) | 24.7% |  | 
CCOC(=O)N1CCN(C(=O)CN(c2ccccc2OC)S(=O)(=O)c2ccc(C)cc2)CC1 |  |  |  | inactive
CCc1c(O)nc(SCC(=O)Nc2ccccc2OC)n(-c2ccccc2C)c1=O |  |  |  | inactive
Cc1ccc(NC(=O)CCSCCC(=O)Nc2ccc(C)c(C)c2)cc1C | 1.97% (inactive) | -13.5% |  | 
CC(=O)n1cc([C@@H]2C=C(C(=O)NCc3ccccc3)O[C@H](OCCCCO)C2)c2ccccc21 |  | -1.9% |  | inactive
Clc1cccc(NCc2nnc(SCc3ccccc3)o2)c1 | 9.23% (inactive) | -10.7% |  | 
COC(=O)CNC(=O)COc1ccccc1 |  | 0.31% | 25.9 µM (active) | 
C=CCn1c(=O)c2c(nc(-n3nc(C)cc3C)n2C)n(C)c1=O |  |  |  | inactive
